Measurements reported in the supplement of paper PMC11732987, “Enantioselective OTUD7B fragment discovery through chemoproteomics screening and high-throughput optimisation” (Communications Chemistry, 2025).
Values without a mark were called inactive.

Experiments:
Test in all cases: log2 ratio of Biotin-Ahx-Ub-VS probe labelling (fragment/DMSO); higher = less target engagement (more negative = stronger competition), active = hit call of the paper (q ≤ 0.05, log2 ratio ≤ -1)
Conditions in all cases: compound concentration: 200 uM; treatment time: 3 h
UniProt O00507 = biological target: UniProt O00507
Sequence of UniProt O00507 (O00507 whole entry, the tested form may be a part): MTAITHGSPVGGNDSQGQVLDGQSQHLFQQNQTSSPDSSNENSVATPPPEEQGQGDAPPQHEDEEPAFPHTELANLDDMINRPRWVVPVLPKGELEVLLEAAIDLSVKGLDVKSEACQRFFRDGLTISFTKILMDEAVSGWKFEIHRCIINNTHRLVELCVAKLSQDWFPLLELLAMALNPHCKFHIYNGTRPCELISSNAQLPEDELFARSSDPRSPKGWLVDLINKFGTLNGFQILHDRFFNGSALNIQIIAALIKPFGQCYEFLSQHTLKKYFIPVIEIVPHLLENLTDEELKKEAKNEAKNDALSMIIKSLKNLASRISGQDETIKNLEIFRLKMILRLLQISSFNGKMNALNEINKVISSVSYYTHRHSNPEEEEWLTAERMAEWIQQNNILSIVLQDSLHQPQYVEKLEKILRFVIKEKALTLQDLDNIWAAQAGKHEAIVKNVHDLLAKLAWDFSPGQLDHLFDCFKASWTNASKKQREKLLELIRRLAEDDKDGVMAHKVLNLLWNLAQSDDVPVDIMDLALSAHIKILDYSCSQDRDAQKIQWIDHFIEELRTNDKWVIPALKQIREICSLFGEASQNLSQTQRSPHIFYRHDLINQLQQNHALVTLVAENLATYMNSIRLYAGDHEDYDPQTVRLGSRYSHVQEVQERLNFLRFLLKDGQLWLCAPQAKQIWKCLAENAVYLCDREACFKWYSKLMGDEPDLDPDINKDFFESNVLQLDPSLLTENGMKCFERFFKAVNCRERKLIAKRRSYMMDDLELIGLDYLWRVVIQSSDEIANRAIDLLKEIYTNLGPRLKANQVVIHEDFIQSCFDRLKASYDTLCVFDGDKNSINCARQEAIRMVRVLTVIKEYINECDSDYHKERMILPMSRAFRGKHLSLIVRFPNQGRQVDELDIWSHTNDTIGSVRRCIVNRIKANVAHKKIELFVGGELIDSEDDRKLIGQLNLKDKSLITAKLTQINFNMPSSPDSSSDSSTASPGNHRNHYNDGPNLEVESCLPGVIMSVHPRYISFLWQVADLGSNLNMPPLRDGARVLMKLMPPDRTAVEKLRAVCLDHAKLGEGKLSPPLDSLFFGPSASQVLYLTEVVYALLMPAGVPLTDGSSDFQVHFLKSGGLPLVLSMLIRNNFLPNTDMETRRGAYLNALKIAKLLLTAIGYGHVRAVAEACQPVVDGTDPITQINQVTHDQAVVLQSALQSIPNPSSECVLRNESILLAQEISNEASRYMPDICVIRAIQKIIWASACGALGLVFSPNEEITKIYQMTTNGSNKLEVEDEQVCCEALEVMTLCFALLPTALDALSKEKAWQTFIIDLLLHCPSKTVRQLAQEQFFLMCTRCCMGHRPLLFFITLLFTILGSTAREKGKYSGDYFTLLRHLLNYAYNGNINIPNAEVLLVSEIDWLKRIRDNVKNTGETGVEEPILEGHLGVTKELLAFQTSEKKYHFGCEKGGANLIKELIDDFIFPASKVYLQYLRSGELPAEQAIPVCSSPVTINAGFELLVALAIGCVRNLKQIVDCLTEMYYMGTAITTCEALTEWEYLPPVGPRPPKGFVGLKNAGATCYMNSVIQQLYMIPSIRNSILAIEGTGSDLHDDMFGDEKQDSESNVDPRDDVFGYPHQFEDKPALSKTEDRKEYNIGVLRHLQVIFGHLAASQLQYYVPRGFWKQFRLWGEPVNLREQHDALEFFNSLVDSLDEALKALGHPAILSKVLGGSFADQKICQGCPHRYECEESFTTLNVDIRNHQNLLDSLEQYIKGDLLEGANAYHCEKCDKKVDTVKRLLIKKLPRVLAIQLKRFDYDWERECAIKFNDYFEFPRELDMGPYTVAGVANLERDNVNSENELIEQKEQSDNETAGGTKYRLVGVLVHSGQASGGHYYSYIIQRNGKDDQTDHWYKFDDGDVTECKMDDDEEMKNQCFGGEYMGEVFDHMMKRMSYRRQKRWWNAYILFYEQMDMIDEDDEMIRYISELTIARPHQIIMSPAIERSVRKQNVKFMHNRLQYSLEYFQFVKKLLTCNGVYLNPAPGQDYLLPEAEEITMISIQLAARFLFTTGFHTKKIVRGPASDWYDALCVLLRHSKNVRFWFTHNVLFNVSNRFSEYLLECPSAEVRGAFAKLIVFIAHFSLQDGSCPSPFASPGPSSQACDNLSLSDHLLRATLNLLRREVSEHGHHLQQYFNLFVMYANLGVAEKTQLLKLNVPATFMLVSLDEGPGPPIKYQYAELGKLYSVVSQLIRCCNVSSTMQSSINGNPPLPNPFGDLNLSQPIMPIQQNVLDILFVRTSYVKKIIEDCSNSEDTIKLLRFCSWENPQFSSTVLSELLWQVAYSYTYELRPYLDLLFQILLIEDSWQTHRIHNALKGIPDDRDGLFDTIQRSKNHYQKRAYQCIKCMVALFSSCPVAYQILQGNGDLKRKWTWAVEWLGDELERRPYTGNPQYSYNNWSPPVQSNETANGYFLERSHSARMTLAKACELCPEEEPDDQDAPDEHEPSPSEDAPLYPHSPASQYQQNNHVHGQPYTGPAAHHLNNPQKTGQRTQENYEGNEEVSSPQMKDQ
Method in brief: (§1)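 HEK293T lysate (495 µg per sample, in Tris/CHAPS/IGEPAL buffer with protease inhibitors) was exposed in triplicate for 3 h to fragment at 200 µM or to vehicle, then to Biotin-Ahx-Ub-VS at 0.5 µM final for 1 h. Labelled DUBs were enriched on NeutrAvidin, digested with LysC and trypsin, and analysed by diaPASEF LC-MS/MS. Spectronaut label-free quantities were normalised to the global median, and values are average log2 ratios of fragment over vehicle from an unpaired t-test. Only proteins with ≥2 unique peptides were used.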

UniProt P51784 = biological target: UniProt P51784
Sequence of UniProt P51784 (P51784 whole entry): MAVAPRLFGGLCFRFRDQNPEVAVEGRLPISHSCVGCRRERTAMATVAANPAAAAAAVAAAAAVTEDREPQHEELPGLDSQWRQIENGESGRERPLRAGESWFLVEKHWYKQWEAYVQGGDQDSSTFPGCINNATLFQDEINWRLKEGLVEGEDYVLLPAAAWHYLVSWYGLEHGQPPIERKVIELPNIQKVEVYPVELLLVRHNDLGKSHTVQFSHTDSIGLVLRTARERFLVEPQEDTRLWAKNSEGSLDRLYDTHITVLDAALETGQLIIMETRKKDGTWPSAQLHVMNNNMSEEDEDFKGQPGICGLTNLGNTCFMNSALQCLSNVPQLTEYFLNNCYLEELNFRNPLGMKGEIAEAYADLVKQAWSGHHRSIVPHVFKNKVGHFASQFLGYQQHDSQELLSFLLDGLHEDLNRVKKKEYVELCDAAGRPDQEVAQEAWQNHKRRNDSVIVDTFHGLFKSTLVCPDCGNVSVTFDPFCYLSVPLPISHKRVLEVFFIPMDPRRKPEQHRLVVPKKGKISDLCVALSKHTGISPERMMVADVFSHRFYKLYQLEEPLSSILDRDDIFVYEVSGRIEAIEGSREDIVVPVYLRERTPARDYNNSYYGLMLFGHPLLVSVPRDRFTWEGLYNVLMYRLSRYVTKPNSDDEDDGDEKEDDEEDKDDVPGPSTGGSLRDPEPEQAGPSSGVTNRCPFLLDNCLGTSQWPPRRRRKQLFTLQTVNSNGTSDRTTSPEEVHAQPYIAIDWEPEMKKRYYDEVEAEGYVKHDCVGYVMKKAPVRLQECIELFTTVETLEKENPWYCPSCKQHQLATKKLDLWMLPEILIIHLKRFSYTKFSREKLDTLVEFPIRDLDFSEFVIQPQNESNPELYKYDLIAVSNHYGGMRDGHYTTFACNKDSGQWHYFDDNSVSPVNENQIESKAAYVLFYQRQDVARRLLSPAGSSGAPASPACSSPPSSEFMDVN
Method in brief: as §1

UniProt Q5T2D3 = biological target: T1, UniProt Q5T2D3
T1 sequence (whole entry): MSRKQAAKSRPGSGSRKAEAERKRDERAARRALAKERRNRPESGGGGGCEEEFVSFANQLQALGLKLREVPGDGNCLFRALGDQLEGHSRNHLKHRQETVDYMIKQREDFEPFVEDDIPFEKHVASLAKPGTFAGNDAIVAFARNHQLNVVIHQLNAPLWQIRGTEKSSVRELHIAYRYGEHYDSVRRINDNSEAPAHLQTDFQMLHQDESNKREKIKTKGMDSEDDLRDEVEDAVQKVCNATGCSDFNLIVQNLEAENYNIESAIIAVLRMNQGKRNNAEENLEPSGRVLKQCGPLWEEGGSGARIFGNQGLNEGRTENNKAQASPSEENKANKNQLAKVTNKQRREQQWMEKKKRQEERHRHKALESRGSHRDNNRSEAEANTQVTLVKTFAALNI
Method in brief: as §1

UniProt Q8TE49 = biological target: T2, UniProt Q8TE49
T2 sequence (whole entry): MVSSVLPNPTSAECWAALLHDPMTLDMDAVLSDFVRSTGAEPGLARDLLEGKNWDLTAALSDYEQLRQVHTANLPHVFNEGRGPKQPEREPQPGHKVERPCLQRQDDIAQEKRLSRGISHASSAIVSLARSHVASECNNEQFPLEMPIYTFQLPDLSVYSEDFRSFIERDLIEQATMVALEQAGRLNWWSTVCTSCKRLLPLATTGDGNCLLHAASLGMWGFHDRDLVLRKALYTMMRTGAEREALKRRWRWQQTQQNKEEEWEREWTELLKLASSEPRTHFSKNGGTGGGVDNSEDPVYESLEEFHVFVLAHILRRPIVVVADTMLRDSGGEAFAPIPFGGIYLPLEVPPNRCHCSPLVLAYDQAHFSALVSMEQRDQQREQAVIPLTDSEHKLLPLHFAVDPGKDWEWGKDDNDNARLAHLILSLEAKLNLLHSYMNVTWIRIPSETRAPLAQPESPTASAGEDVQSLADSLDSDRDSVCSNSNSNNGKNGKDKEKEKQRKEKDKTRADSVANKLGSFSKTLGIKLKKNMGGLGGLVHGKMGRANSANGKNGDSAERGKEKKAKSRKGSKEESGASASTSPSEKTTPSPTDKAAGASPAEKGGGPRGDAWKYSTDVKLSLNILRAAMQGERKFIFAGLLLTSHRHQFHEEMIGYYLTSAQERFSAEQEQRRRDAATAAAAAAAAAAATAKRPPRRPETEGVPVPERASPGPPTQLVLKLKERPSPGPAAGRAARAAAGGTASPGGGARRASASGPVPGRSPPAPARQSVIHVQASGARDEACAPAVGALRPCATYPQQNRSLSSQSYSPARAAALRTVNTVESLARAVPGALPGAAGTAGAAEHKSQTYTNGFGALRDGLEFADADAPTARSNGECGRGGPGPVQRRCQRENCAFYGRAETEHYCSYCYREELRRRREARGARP
Method in brief: as §1

UniProt Q9P2H5 = biological target: T3, UniProt Q9P2H5
T3 sequence (whole entry): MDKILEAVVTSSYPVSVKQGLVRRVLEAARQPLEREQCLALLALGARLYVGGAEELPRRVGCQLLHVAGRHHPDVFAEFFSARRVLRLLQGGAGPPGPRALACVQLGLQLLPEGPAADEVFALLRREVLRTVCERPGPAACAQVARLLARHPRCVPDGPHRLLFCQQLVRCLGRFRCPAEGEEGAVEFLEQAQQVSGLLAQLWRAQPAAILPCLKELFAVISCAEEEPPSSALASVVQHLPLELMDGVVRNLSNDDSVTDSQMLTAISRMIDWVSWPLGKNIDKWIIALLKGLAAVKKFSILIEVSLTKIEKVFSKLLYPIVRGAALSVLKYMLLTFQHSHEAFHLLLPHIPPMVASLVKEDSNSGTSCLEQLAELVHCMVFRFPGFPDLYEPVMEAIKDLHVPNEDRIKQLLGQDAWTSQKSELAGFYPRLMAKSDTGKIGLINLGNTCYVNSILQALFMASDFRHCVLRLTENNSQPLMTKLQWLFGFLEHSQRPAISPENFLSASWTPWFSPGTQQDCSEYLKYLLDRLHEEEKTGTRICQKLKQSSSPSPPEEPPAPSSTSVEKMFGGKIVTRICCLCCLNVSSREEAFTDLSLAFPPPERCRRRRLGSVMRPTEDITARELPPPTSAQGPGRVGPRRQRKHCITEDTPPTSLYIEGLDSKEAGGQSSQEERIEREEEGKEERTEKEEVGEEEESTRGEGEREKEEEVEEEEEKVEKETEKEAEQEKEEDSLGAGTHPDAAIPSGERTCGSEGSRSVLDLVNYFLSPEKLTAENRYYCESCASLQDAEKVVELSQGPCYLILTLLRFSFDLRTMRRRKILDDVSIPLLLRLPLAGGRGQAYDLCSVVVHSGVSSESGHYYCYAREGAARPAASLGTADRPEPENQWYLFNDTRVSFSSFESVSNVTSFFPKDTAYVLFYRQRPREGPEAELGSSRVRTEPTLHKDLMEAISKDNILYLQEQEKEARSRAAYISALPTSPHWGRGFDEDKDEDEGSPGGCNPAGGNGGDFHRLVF
Method in brief: as §1

UniProt Q9UGI0 = biological target: T4, UniProt Q9UGI0
T4 sequence (whole entry): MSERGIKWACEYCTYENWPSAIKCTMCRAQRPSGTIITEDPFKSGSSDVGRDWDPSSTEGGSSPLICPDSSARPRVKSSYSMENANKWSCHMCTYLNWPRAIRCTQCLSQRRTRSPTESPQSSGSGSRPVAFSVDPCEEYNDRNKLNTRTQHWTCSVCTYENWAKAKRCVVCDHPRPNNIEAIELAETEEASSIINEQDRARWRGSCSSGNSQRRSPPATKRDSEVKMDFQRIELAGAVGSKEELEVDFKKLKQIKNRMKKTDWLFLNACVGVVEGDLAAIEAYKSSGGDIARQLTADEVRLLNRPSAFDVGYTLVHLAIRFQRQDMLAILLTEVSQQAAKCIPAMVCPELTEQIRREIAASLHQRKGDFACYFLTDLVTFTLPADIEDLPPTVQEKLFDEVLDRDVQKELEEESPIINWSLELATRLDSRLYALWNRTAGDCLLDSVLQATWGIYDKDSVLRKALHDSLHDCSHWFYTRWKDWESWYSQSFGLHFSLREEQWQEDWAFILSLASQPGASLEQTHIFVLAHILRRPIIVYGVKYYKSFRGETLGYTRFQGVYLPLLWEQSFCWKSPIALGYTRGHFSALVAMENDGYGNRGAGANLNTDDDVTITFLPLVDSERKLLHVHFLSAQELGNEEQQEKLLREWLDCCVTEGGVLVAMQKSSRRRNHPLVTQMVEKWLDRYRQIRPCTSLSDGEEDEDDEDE
Method in brief: as §1

YOD1 = biological target: T5, YOD1 (UniProt Q5VVQ6)
T5 sequence (whole entry): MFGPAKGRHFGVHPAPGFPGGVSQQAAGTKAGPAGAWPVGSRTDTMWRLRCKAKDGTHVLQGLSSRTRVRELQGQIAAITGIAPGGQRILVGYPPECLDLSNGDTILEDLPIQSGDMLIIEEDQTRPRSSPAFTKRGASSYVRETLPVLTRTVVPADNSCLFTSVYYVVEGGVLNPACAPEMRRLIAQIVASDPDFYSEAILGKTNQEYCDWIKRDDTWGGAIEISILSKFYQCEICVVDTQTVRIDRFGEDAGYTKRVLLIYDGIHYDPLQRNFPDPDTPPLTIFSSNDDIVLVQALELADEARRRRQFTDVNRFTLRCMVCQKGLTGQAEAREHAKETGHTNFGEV
Method in brief: as §1

## Cc1cccn2cc(CCNC(=O)CCl)nc12.Cl
UniProt O00507
  log2 ratio of Biotin-Ahx-Ub-VS probe labelling: -0.143
UniProt P51784
  log2 ratio of Biotin-Ahx-Ub-VS probe labelling: -0.122
UniProt Q5T2D3
  log2 ratio of Biotin-Ahx-Ub-VS probe labelling: -0.0486
UniProt Q8TE49
  log2 ratio of Biotin-Ahx-Ub-VS probe labelling: -0.332
UniProt Q9P2H5
  log2 ratio of Biotin-Ahx-Ub-VS probe labelling: -0.379
UniProt Q9UGI0
  log2 ratio of Biotin-Ahx-Ub-VS probe labelling: -0.18
YOD1
  log2 ratio of Biotin-Ahx-Ub-VS probe labelling: -0.095

## Cc1cnc2[nH]cc(CCNC(=O)CCl)c2c1
UniProt O00507
  log2 ratio of Biotin-Ahx-Ub-VS probe labelling: -0.277
UniProt P51784
  log2 ratio of Biotin-Ahx-Ub-VS probe labelling: 0.0378
UniProt Q5T2D3
  log2 ratio of Biotin-Ahx-Ub-VS probe labelling: -0.197
UniProt Q8TE49
  log2 ratio of Biotin-Ahx-Ub-VS probe labelling: -0.5
UniProt Q9P2H5
  log2 ratio of Biotin-Ahx-Ub-VS probe labelling: 0.0093
UniProt Q9UGI0
  log2 ratio of Biotin-Ahx-Ub-VS probe labelling: -0.444
YOD1
  log2 ratio of Biotin-Ahx-Ub-VS probe labelling: -0.097

## Cl.O=C(CCl)NCCc1ncc(F)cc1F
UniProt O00507
  log2 ratio of Biotin-Ahx-Ub-VS probe labelling: 0.000732
UniProt P51784
  log2 ratio of Biotin-Ahx-Ub-VS probe labelling: -0.132
UniProt Q5T2D3
  log2 ratio of Biotin-Ahx-Ub-VS probe labelling: -0.431
UniProt Q8TE49
  log2 ratio of Biotin-Ahx-Ub-VS probe labelling: -0.85
UniProt Q9P2H5
  log2 ratio of Biotin-Ahx-Ub-VS probe labelling: -0.675
UniProt Q9UGI0
  log2 ratio of Biotin-Ahx-Ub-VS probe labelling: -0.786
YOD1
  log2 ratio of Biotin-Ahx-Ub-VS probe labelling: -0.195

## COc1ccc(Cl)cc1NC(=O)CCl
UniProt O00507
  log2 ratio of Biotin-Ahx-Ub-VS probe labelling: -0.985
UniProt P51784
  log2 ratio of Biotin-Ahx-Ub-VS probe labelling: -0.276
UniProt Q5T2D3
  log2 ratio of Biotin-Ahx-Ub-VS probe labelling: -0.485
UniProt Q8TE49
  log2 ratio of Biotin-Ahx-Ub-VS probe labelling: -0.837
UniProt Q9P2H5
  log2 ratio of Biotin-Ahx-Ub-VS probe labelling: -0.335
UniProt Q9UGI0
  log2 ratio of Biotin-Ahx-Ub-VS probe labelling: -0.741
YOD1
  log2 ratio of Biotin-Ahx-Ub-VS probe labelling: -0.669

## O=C(CCl)N1CCC(c2nc3ccccc3o2)CC1
UniProt O00507
  log2 ratio of Biotin-Ahx-Ub-VS probe labelling: -0.57
UniProt P51784
  log2 ratio of Biotin-Ahx-Ub-VS probe labelling: -0.0526
UniProt Q5T2D3
  log2 ratio of Biotin-Ahx-Ub-VS probe labelling: -0.14
UniProt Q8TE49
  log2 ratio of Biotin-Ahx-Ub-VS probe labelling: -0.625
UniProt Q9P2H5
  log2 ratio of Biotin-Ahx-Ub-VS probe labelling: -0.191
UniProt Q9UGI0
  log2 ratio of Biotin-Ahx-Ub-VS probe labelling: -0.567
YOD1
  log2 ratio of Biotin-Ahx-Ub-VS probe labelling: -0.217

## O=C(CCl)N1CCOC2(CCC2)CC1
UniProt O00507
  log2 ratio of Biotin-Ahx-Ub-VS probe labelling: -0.268
UniProt P51784
  log2 ratio of Biotin-Ahx-Ub-VS probe labelling: -0.147
UniProt Q5T2D3
  log2 ratio of Biotin-Ahx-Ub-VS probe labelling: -0.0132
UniProt Q8TE49
  log2 ratio of Biotin-Ahx-Ub-VS probe labelling: -0.472
UniProt Q9P2H5
  log2 ratio of Biotin-Ahx-Ub-VS probe labelling: -0.184
UniProt Q9UGI0
  log2 ratio of Biotin-Ahx-Ub-VS probe labelling: -1.19 (active)
YOD1
  log2 ratio of Biotin-Ahx-Ub-VS probe labelling: -0.0502

## CC1Cc2ccccc2N1C(=O)CCl (stereo not drawn)
UniProt O00507
  log2 ratio of Biotin-Ahx-Ub-VS probe labelling: -0.438
UniProt P51784
  log2 ratio of Biotin-Ahx-Ub-VS probe labelling: -0.254
UniProt Q5T2D3
  log2 ratio of Biotin-Ahx-Ub-VS probe labelling: -0.151
UniProt Q8TE49
  log2 ratio of Biotin-Ahx-Ub-VS probe labelling: -0.28
UniProt Q9P2H5
  log2 ratio of Biotin-Ahx-Ub-VS probe labelling: -0.127
UniProt Q9UGI0
  log2 ratio of Biotin-Ahx-Ub-VS probe labelling: -0.604
YOD1
  log2 ratio of Biotin-Ahx-Ub-VS probe labelling: -0.114

## Cl.O=C(CCl)N1CCn2ncc(O)c2C1
UniProt O00507
  log2 ratio of Biotin-Ahx-Ub-VS probe labelling: -0.112
UniProt P51784
  log2 ratio of Biotin-Ahx-Ub-VS probe labelling: -0.0869
UniProt Q5T2D3
  log2 ratio of Biotin-Ahx-Ub-VS probe labelling: -0.448
UniProt Q8TE49
  log2 ratio of Biotin-Ahx-Ub-VS probe labelling: -2.17 (active)
UniProt Q9P2H5
  log2 ratio of Biotin-Ahx-Ub-VS probe labelling: -0.541
UniProt Q9UGI0
  log2 ratio of Biotin-Ahx-Ub-VS probe labelling: -1.92 (active)
YOD1
  log2 ratio of Biotin-Ahx-Ub-VS probe labelling: -0.272

## CCC1c2ccsc2CCN1C(=O)CCl (stereo not drawn)
UniProt O00507
  log2 ratio of Biotin-Ahx-Ub-VS probe labelling: -0.266
UniProt P51784
  log2 ratio of Biotin-Ahx-Ub-VS probe labelling: -0.306
UniProt Q5T2D3
  log2 ratio of Biotin-Ahx-Ub-VS probe labelling: -0.0335
UniProt Q8TE49
  log2 ratio of Biotin-Ahx-Ub-VS probe labelling: -0.771
UniProt Q9P2H5
  log2 ratio of Biotin-Ahx-Ub-VS probe labelling: -0.118
UniProt Q9UGI0
  log2 ratio of Biotin-Ahx-Ub-VS probe labelling: -0.444
YOD1
  log2 ratio of Biotin-Ahx-Ub-VS probe labelling: -0.026
